In PubChem BioAssay (NCATS):
Records with an inconclusive call do not appear. Active and inactive are the calls of the source. Calls come from the whole dose curve; as a rule, active = well fitted curve in the direction sought with a large enough effect; inconclusive = small, poorly fitted or top-dose-only effect, or another doubt; inactive = no such curve, though single readings can be large; an effect the other way counts as inactive or inconclusive. *1 amine or outer side, *2 acyl side, *3 side chain or, on linkers, in order; H or OH if unused. Where a SMILES comes first, the peptide text is derived from it. Bridges are numbered along the chain shown (N, C = ends). [ ]: non-standard residue; d: D form. The star is where a group is joined. ξ: configuration not given here. X10 = NC1=NCCC(C(N[*:1])C(=O)[*:2])N1; ΔAla(3-NHCONH2) = NC(=O)NC=C(N)C(=O)O; ξβ3hOrn = NCCCC(N)CC(=O)*; Dap = NC[CH](N)C(=O)O

Columns and labels:
[1] = qHTS of pediatric cancer cell lines to identify multiple opportunities for drug repurposing: Primary screen for SK-N-MC cells (AID 1347093); note: potency is the fitted concentration of half-maximal effect;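 for activity change, negative = cytotoxic: series mostly up to about 46 µM; plate controls were DMSO neutral control for no effect and bortezomib for full effect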
Method in brief: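 Metabolically active cells were quantified by ATP-dependent luminescence (CellTiter-Glo, 15 min at room temperature) following 48 h treatment. Cells had been plated at 500-1,000 per well and settled for 5 h beforehand.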

[2] = qHTS of pediatric cancer cell lines to identify multiple opportunities for drug repurposing: Primary screen for BT-37 cells (AID 1347094); note: potency is the fitted concentration of half-maximal effect;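 for activity change, negative = cytotoxic: series mostly up to about 57 µM; plate controls were DMSO for no effect and bortezomib for full effect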
Method in brief: (§1)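 Primary screen of approved and investigational compounds on cells in growth media at 37 degrees C, 5% CO2. MIPE set at 11-point and NPC set at 8-point dilutions; viability scored by ATP-based luminescence at 48 hours.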

[3] = qHTS of pediatric cancer cell lines to identify multiple opportunities for drug repurposing: Primary screen for NB-EBc1 cells (AID 1347095); note: potency is the fitted concentration of half-maximal effect;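 for activity change, negative = cytotoxic: plate controls were DMSO neutral control for no effect and bortezomib for full effect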
Method in brief: as §1

[4] = qHTS of pediatric cancer cell lines to identify multiple opportunities for drug repurposing: Primary screen for Saos-2 cells (AID 1347097); note: nearly all actives have a fitted effect of over 40% in size; note: potency is the fitted concentration of half-maximal effect; for activity change, negative = cytotoxic: % is set by controls: 0 for no effect and ±100 for the full control effect
Method in brief: as §1

[5] = qHTS of pediatric cancer cell lines to identify multiple opportunities for drug repurposing: Primary screen for SK-N-SH cells (AID 1347098); note: nearly all actives have a fitted effect of over 65% in size; note: potency is the fitted concentration of half-maximal effect;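 for activity change, negative = cytotoxic: DMSO served as neutral control and bortezomib at 2.3 µM as positive control; % is set by controls: 0 for no effect and ±100 for the full control effect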
Method in brief: (§2)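 Cells (500-1,000/well) rested 5 h, then received compounds for 48 h; metabolically active cells were measured by CellTiter-Glo luminescence. Final concentrations spanned up to 46 µM (MIPE, 11-point) or 0.59 nM-46 µM (NPC, 8-point) in primary screens, 11-point in follow-ups.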

[6] = qHTS of pediatric cancer cell lines to identify multiple opportunities for drug repurposing: Primary screen for NB1643 cells (AID 1347099); note: nearly all actives have a fitted effect of over 50% in size; note: potency is the fitted concentration of half-maximal effect;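 for activity change, negative = cytotoxic: plate controls were DMSO neutral control for no effect and bortezomib positive control for full effect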
Method in brief: as §1

[7] = qHTS of pediatric cancer cell lines to identify multiple opportunities for drug repurposing: Primary screen for LAN-5 cells (AID 1347100); note: potency is the fitted concentration of half-maximal effect;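 for activity change, negative = cytotoxic: plate controls were DMSO neutral control for no effect and bortezomib positive control for full effect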
Method in brief: (§3)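 Cells (500-1,000/well) in growth media were settled 5 h at 37 degrees C, then given compounds for 48 h. Viability was read as CellTiter-Glo luminescence. Primary runs used MIPE at 11 points (0.78 nM-46 µM) and NPC at 8 points (0.59 nM-46 µM); follow-ups used 11 points.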

[8] = qHTS of pediatric cancer cell lines to identify multiple opportunities for drug repurposing: Primary screen for BT-12 cells (AID 1347101); note: nearly all actives have a fitted effect of over 25% in size; note: potency is the fitted concentration of half-maximal effect;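 for activity change, negative = cytotoxic: plate controls were DMSO for no effect and bortezomib positive control for full effect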
Method in brief: as §2

[9] = qHTS of pediatric cancer cell lines to identify multiple opportunities for drug repurposing: Primary screen for Rh18 cells (AID 1347102); note: nearly all actives have a fitted effect of over 65% in size; note: potency is the fitted concentration of half-maximal effect; for activity change, negative = cytotoxic: % is set by controls: 0 for no effect and ±100 for the full control effect
Method in brief: as §3

[10] = qHTS of pediatric cancer cell lines to identify multiple opportunities for drug repurposing: Primary screen for U-2 OS cells (AID 1347096);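 note: plate controls were DMSO wells for no effect and bortezomib positive control wells for full effect; nearly all actives have a fitted effect of over 50% in size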
Method in brief: as §3

COC(=O)c1cc(Cl)c(NC(C)=O)cc1OC
inactive: Potency [1] | Potency [2] | Potency [3] | Potency [4] | Potency [5] | Potency [6] | Potency [7] | Potency [8] | Potency [9]

CC(=O)c1cc2ccccc2s1
inactive: Potency [1] | Potency [2] | Potency [3] | Potency [4] | Potency [5] | Potency [6] | Potency [7] | Potency [8] | Potency [9]

CCC1=C[C@@H]2CN(C1)Cc1c([nH]c3ccccc13)[C@@](C(=O)OC)(c1cc3c(cc1OC)N(C)[C@H]1[C@@](O)(C(=O)OC)[C@H](OC(C)=O)[C@]4(CC)C=CCN5CC[C@]31[C@@H]54)C2
active: Potency [1] 0.0168 µM | Potency [2] 0.0276 µM | Potency [3] 0.0335 µM | Potency [6] 2.66 µM | Potency [7] 0.0084 µM | Potency [8] 0.0347 µM

NCCCC(N)CC(=O)NCC1NC(=O)C(CO)NC(=O)C(N)CNC(=O)C(C2CCN=C(N)N2)NC(=O)C(=CNC(N)=O)NC1=O (stereo not drawn) (H-[Dap]S[Dap](ξβ3hOrn)[ΔAla(3-NHCONH2)][X10]; lactam 1-C; configuration not given here)
inactive: activity change, negative = cytotoxic [1] -13.5% [at 0.597 µM] | activity change, negative = cytotoxic [2] 18% [at 0.745 µM] | activity change, negative = cytotoxic [3] 29.4% [at 0.597 µM] | activity change, negative = cytotoxic [4] 29.1% [at 0.597 µM] | activity change, negative = cytotoxic [6] 13.7% [at 0.597 µM] | activity change, negative = cytotoxic [7] 6.67% [at 0.597 µM] | activity change, negative = cytotoxic [8] 5.9% [at 0.745 µM] | activity change, negative = cytotoxic [9] 6.67% [at 0.597 µM]

CCN(CC)C(=O)C1CN2CCc3cc(OC)c(OC)cc3C2CC1OC(C)=O (stereo unspecified)
inactive: Potency [1] | Potency [2] | Potency [3] | Potency [5] | Potency [6] | Potency [8] | Potency [9]

CCC(=O)O[C@]1(C(=O)COC)[C@@H](C)C[C@H]2[C@@H]3CCC4=CC(=O)C=C[C@]4(C)C3(F)[C@@H](O)C[C@@]21C (stereo partly specified)
inactive: Potency [1] | Potency [2] | Potency [3] | Potency [10] | Potency [6] | Potency [7] | Potency [8]

COC(=O)c1cc(Cl)ccc1NS(=O)(=O)C(F)(F)F
inactive: Potency [1] | Potency [2] | Potency [3] | Potency [4] | Potency [6] | Potency [7] | Potency [8] | Potency [9]

CC(C)(C)c1ccc(C(=O)CCCCl)cc1
inactive: Potency [1] | Potency [2] | Potency [3] | Potency [5] | Potency [6] | Potency [7] | Potency [8] | Potency [9]

O=C(O)c1ccccc1S
inactive: Potency [1] | Potency [2] | Potency [3] | Potency [4] | Potency [5] | Potency [6] | Potency [7] | Potency [8] | Potency [9]

Cc1onc(-c2c(Cl)cccc2Cl)c1C(=O)Cl
inactive: Potency [1] | Potency [2] | Potency [3] | Potency [4] | Potency [6] | Potency [7] | Potency [8]

CCN(CC)CCN
inactive: Potency [1] | Potency [2] | Potency [3] | Potency [4] | Potency [5] | Potency [6] | Potency [7] | Potency [9]

Oc1ccc(CCNCCCCCCNCCc2ccccc2)cc1O
inactive: Potency [2] | Potency [3] | Potency [10] | Potency [6]
active: Potency [1] 23.7 µM

COC(=O)/C=C\C(=O)OC
inactive: Potency [1] | Potency [2] | Potency [3] | Potency [5] | Potency [6] | Potency [7] | Potency [8] | Potency [9]

CC1c2ccccc2CN1NC(=O)c1ccc(Cl)c(S(N)(=O)=O)c1 (stereo unspecified)
inactive: Potency [1] | Potency [2] | Potency [3] | Potency [4] | Potency [5] | Potency [6] | Potency [7] | Potency [8] | Potency [9]

CCOC(=O)C(=O)CCCCCCl
inactive: Potency [1] | Potency [2] | Potency [3] | Potency [4] | Potency [5] | Potency [6] | Potency [7] | Potency [8] | Potency [9]

CCCCCCCCCCCCCC[N+](C)(C)C
active: Potency [1] 3.35 µM | Potency [2] 15.5 µM | Potency [3] 21.1 µM | Potency [4] 16.8 µM | Potency [5] 15.4 µM | Potency [7] 7.5 µM | Potency [8] 3.89 µM | Potency [9] 4.22 µM

CC(=O)N(CC(O)CO)c1c(I)c(C(=O)NCCO)c(I)c(C(=O)NCC(O)CO)c1I (stereo unspecified)
inactive: Potency [1] | Potency [2] | Potency [3] | Potency [4] | Potency [5] | Potency [6] | Potency [7] | Potency [8] | Potency [9]

CC(NN)c1ccccc1 (stereo unspecified)
inactive: Potency [1] | Potency [2] | Potency [3] | Potency [10] | Potency [6] | Potency [7] | Potency [8] | Potency [9]

CC(Oc1c(Cl)cccc1Cl)C1=NCCN1 (stereo unspecified)
inactive: Potency [1] | Potency [2] | Potency [3] | Potency [4] | Potency [6] | Potency [7] | Potency [8] | Potency [9]

CC(C)C[C@@H]1[C@H](c2ccccc2)OC(=O)N1CCCN1CCCCCC1
inactive: Potency [1] | Potency [2] | Potency [3] | Potency [10] | Potency [6] | Potency [9]

Nc1c2ccccc2nc2ccccc12
active: Potency [1] 11.9 µM | Potency [2] 8.71 µM | Potency [3] 3.76 µM | Potency [5] 9.7 µM | Potency [8] 12.3 µM

CO[C@]1(NC(=O)CSC(F)F)C(=O)N2C(C(=O)O)=C(CSc3nnnn3CCO)CO[C@H]21
inactive: Potency [1] | Potency [2] | Potency [3] | Potency [4] | Potency [5] | Potency [6] | Potency [7] | Potency [8]

Cc1ccc(O)cc1
inactive: Potency [1] | Potency [2] | Potency [3] | Potency [4] | Potency [5] | Potency [6] | Potency [7]
